Results published in the supplement of paper PMC4723716.

Tested on: Plasmodium falciparum NF54 gametocytes
Assay: viability index relative to DMSO control (fraction); higher = less gametocyte killing
Conditions: 12.5 µM, incubation time: 72 h
Summary of the method: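 P. falciparum NF54 gametocytes at stages I–V were treated with compound at 12.5 µM for 72 hr at 37°C under low oxygen in serum-containing medium (0.50% gametocytemia, 1.25% hematocrit), then stained with MitoTracker Red CMXRos and imaged in serum-free medium containing 500 nM dye. The viability index is the gametocyte particle count divided by the plate mean of solvent-only wells.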

[1] = gametocyte stage: Stage I viability index
[2] = gametocyte stage: Stage II viability index
[3] = gametocyte stage: Stage III viability index
[4] = gametocyte stage: Stage IV viability index
[5] = gametocyte stage: Stage V viability index

## Cc1ccc(C)c(-c2csc(Nc3ccc(C)c(C)c3)n2)c1
[1]
  viability index: 0.856
[2]
  viability index: 0.815
[3]
  viability index: 0.82
[4]
  viability index: 0.639
[5]
  viability index: 0.558

## COc1ccc2c(c1OC)C(=O)N1c3ccccc3N=C(c3ccc(C)cc3)CC21 (stereo not given)
[1]
  viability index: 0.899
[2]
  viability index: 0.674
[3]
  viability index: 0.951
[4]
  viability index: 0.94
[5]
  viability index: 0.987

## CCOC(=O)c1cnc2c(CC)cccc2c1O
[1]
  viability index: 1.15
[2]
  viability index: 0.838
[3]
  viability index: 0.966
[4]
  viability index: 0.835
[5]
  viability index: 0.844

## CCOc1ccc2c(c1)CN(Cc1ccc(Cl)cc1)CO2
[1]
  viability index: 0.0612
[2]
  viability index: 0.129
[3]
  viability index: 0.452
[4]
  viability index: 0.592
[5]
  viability index: 0.468

## CC(C)OCc1cc(CN2CCN(c3cccc(Cl)c3)CC2)c(O)c2ncccc12
[1]
  viability index: 0.00331
[2]
  viability index: 0.0328
[3]
  viability index: 0.0297
[4]
  viability index: 0.0243
[5]
  viability index: 0.011

## CN1CCN(c2nc(Nc3ccc(O)cc3)nc3ccccc23)CC1
[1]
  viability index: 0.0262
[2]
  viability index: 0.247
[3]
  viability index: 0.796
[4]
  viability index: 0.927
[5]
  viability index: 0.74

## O=C(Nc1ccc(CN2CCOCC2)cc1)c1ccc(-c2ccc(Br)cc2)o1
[1]
  viability index: 0.141
[2]
  viability index: 0.543
[3]
  viability index: 0.926
[4]
  viability index: 0.787
[5]
  viability index: 1.16

## CCOc1ccc(C=Cc2nc(=O)c3ccccc3o2)cc1
[1]
  viability index: 0.549
[2]
  viability index: 0.836
[3]
  viability index: 0.85
[4]
  viability index: 0.805
[5]
  viability index: 0.67

## COc1ccc(-c2nonc2NC(=O)c2cccc(Cl)c2)cc1OC
[1]
  viability index: 0.27
[2]
  viability index: 0.207
[3]
  viability index: 0.505
[4]
  viability index: 0.684
[5]
  viability index: 0.187

## O=C(NC1CCCC1)c1ccc(N2CCC(NCc3cccc(C(F)(F)F)c3)CC2)cc1
[1]
  viability index: 0.243
[2]
  viability index: 0.573
[3]
  viability index: 0.76
[4]
  viability index: 0.76
[5]
  viability index: 0.604

## CCn1c(CN2CCN(Cc3ccccc3)CC2)nc2cc(NC(=O)c3cccs3)ccc21
[1]
  viability index: 0.701
[2]
  viability index: 0.837
[3]
  viability index: 0.924
[4]
  viability index: 0.967
[5]
  viability index: 1.05

## CC1CC(C)CN(C(=O)c2ccc(Cl)cc2Cl)C1 (stereo not given)
[1]
  viability index: 0.95
[2]
  viability index: 0.871
[3]
  viability index: 0.962
[4]
  viability index: 0.951
[5]
  viability index: 1.01

## Brc1ccc(Nc2nc3ccccc3nc2Nc2ccc(Br)cc2)cc1
[1]
  viability index: 0.0192
[2]
  viability index: 0.00916
[3]
  viability index: 0.0204
[4]
  viability index: 0.0222
[5]
  viability index: 0.104

## COc1ccc(C2N(C)c3ccccc3N2C)cc1
[1]
  viability index: 0.939
[2]
  viability index: 0.93
[3]
  viability index: 1.01
[4]
  viability index: 0.964
[5]
  viability index: 1.07

## Oc1ccc2ccccc2c1CNc1nc2ccccc2[nH]1
[1]
  viability index: 0.0376
[2]
  viability index: 0.182
[3]
  viability index: 0.512
[4]
  viability index: 0.462
[5]
  viability index: 0.273

## COc1ccc(C(=O)NC(c2ccccc2Cl)c2cc(Cl)c3cccnc3c2O)cc1 (stereo not given)
[1]
  viability index: 0.11
[2]
  viability index: 0.0824
[3]
  viability index: 0.167
[4]
  viability index: 0.241
[5]
  viability index: 0.221

## Cc1ccc(NC(=O)Nc2cccc(Cl)c2)cc1F
[1]
  viability index: 0.64
[2]
  viability index: 0.599
[3]
  viability index: 0.832
[4]
  viability index: 0.827
[5]
  viability index: 0.582

## c1ccc(Cn2c(N=Nc3c(Nc4ccccc4)ccc4ccccc34)nc3ccccc32)cc1
[1]
  viability index: 0.00884
[2]
  viability index: 0.0106
[3]
  viability index: 0.058
[4]
  viability index: 0.149
[5]
  viability index: 0.209

## COCCn1c(C)nc2ccccc2c1=O
[1]
  viability index: 0.825
[2]
  viability index: 0.879
[3]
  viability index: 0.733
[4]
  viability index: 0.711
[5]
  viability index: 0.418

## COc1ccccc1CNC(=O)CCn1c(=O)[nH]c2ccccc2c1=O
[1]
  viability index: 0.867
[2]
  viability index: 0.898
[3]
  viability index: 0.912
[4]
  viability index: 0.951
[5]
  viability index: 0.912

## O=C1c2ccccc2C2=Nc3ccccc3SC(c3cccc(F)c3)C12 (stereo not given)
[1]
  viability index: 0.857
[2]
  viability index: 0.869
[3]
  viability index: 0.868
[4]
  viability index: 0.75
[5]
  viability index: 0.844

## Nc1ccn(C2O[C@H](CO)[C@@H](O)[C@H]2O)c(=O)n1 (stereo not given in full)
[1]
  viability index: 0.976
[2]
  viability index: 1.14
[3]
  viability index: 0.955
[4]
  viability index: 1.07
[5]
  viability index: 1.1

## Cc1ccc(Cl)cc1N1CCN(CCCNC(=O)C2CCN(c3nc4ccccc4[nH]3)CC2)CC1
[1]
  viability index: 0.158
[2]
  viability index: 0.517
[3]
  viability index: 0.628
[4]
  viability index: 0.426
[5]
  viability index: 0.407

## OC(CNC1CCCCC1)Cn1c2ccccc2c2ccccc21 (stereo not given)
[1]
  viability index: 0.0354
[2]
  viability index: 0.0493
[3]
  viability index: 0.178
[4]
  viability index: 0.277
[5]
  viability index: 0.198

## CCOc1ccc(-c2nc(NC(=O)c3cccc(S(C)(=O)=O)c3)sc2C)cc1
[1]
  viability index: 0.956
[2]
  viability index: 0.686
[3]
  viability index: 1.1
[4]
  viability index: 0.857
[5]
  viability index: 0.857

## COc1cc2cc(C(=O)Nc3ccccc3)c(N)nc2cc1OC
[1]
  viability index: 0.0265
[2]
  viability index: 0.434
[3]
  viability index: 0.727
[4]
  viability index: 0.86
[5]
  viability index: 0.758

## Cc1cc(N2CCN(C3CCCC3)CC2)n2c(nc3ccccc32)c1C#N
[1]
  viability index: 0.833
[2]
  viability index: 0.875
[3]
  viability index: 1.15
[4]
  viability index: 1.02
[5]
  viability index: 1

## COc1ccc(OC)c(C2C3=C(CC(C)(C)CC3=O)N(c3ccc(Cl)c(Cl)c3)C3=C2C(=O)CC(C)(C)C3)c1
[1]
  viability index: 0.713
[2]
  viability index: 0.88
[3]
  viability index: 0.807
[4]
  viability index: 0.807
[5]
  viability index: 0.623

## FC(F)(F)c1ccc(Nc2nnnc3ccccc23)cc1
[1]
  viability index: 0.604
[2]
  viability index: 0.736
[3]
  viability index: 0.921
[4]
  viability index: 0.72
[5]
  viability index: 0.868

## COc1ccc(Nc2nc(NCc3ccccc3)c3ccccc3n2)cc1
[1]
  viability index: 0.0331
[2]
  viability index: 0.107
[3]
  viability index: 0.562
[4]
  viability index: 0.593
[5]
  viability index: 0.286
